Reference: the supplement of paper PMC10849652
Of roughly 7,900 targets only a part is listed; those with a hit were picked by preference. About 0.6% of all pairs of compound and target were hits. Unmarked numbers belong to inactive results.

Columns and labels:
Experiment in all cases: log2 fold change, soluble protein after heating vs DMSO (PISA); higher = thermal stabilisation; K562 cells, 10 uM, 30 min; active = over 0.2 and 3.5 SD of the protein, either way, in both replicates (recomputed)
[1] = compound: CC1=C(C=C(C=C1)NC(=O)C2=CC(=CC=C2)C(C)(C)C#N)NC3=CC4=C(C=C3)N=CN(C4=O)C
Procedure, shortened: (§1)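 K562 cells (2×10^6 cells/mL) were treated with 10 μM compound for 30 min, and aliquots were heated for 3 min over 48°C-58°C. Pooled aliquots were extracted in PBS with 0.5% NP-40 at 4°C, and the supernatant after 21,000xg for 90 min was measured by TMTpro 16plex LC-MS/MS with channel sums equalised. Reported thermal stability, relative to control samples and from duplicates, is a log2 fold change.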

[2] = compound: CC1=C(C=C(C=C1)NC(=O)C2=CC(=CC=C2)N(C)C)NC(=O)C3=CC=C(C=C3)O
Procedure, shortened: as §1

[3] = compound: CC1=CC=C(C=C1)SC2=C3C=C(SC3=CN=C2)C(=O)N
Procedure, shortened: as §1

[4] = compound: CC1=NC(=CC=C1)C2=C(N=C(N2)C(C)(C)C)C3=CC4=NC=CN=C4C=C3
Procedure, shortened: as §1

Nexturastat A = compound: CCCCN(Cc1ccc(C(=O)NO)cc1)C(=O)Nc1ccccc1 [Nexturastat A]
Procedure, shortened: as §1

vemurafenib = compound: CCCS(=O)(=O)Nc1ccc(F)c(C(=O)c2c[nH]c3ncc(-c4ccc(Cl)cc4)cc23)c1F [vemurafenib]
Procedure, shortened: as §1

[5] = compound: CCCS(=O)(=O)Nc1ccc(F)c(C(=O)c2c[nH]c3ncc(Cl)cc23)c1F
Procedure, shortened: as §1

[6] = compound: CCCc1cc(C)[nH]c(=O)c1CNC(=O)c1cc(-c2ccnc(N3CCN(C)CC3)c2)cc2c1cnn2C(C)C
Procedure, shortened: as §1

givinostat = compound: CCN(CC)Cc1ccc2cc(COC(=O)Nc3ccc(C(=O)NO)cc3)ccc2c1 [givinostat]
Procedure, shortened: as §1

barasertib = compound: CCN(CCCOc1ccc2c(Nc3cc(CC(=O)Nc4cccc(F)c4)[nH]n3)ncnc2c1)CCOP(=O)(O)O [barasertib]
Procedure, shortened: as §1

[7] = compound: CC[C@@H]1C(=O)N(C)c2cnc(Nc3ccc(C(=O)NC4CCN(C)CC4)cc3OC)nc2N1C1CCCC1
Procedure, shortened: as §1

volasertib = compound: CC[C@@H]1C(=O)N(C)c2cnc(Nc3ccc(C(=O)N[C@H]4CC[C@H](N5CCN(CC6CC6)CC5)CC4)cc3OC)nc2N1C(C)C [volasertib]
Procedure, shortened: as §1

[8] = compound: CC[C@H](C)N1C=C(C2=C(C=C(C=C21)C3=CN=C(C=C3)N4CCNCC4)C(=O)NCC5=C(C=C(NC5=O)C)C)C
Procedure, shortened: as §1

epoxomicin = compound: CC[C@H](C)[C@@H](C(=O)N[C@@H]([C@@H](C)O)C(=O)N[C@@H](CC(C)C)C(=O)[C@]1(CO1)C)NC(=O)[C@H]([C@@H](C)CC)N(C)C(=O)C [epoxomicin]
Procedure, shortened: as §1

[9] = compound: CCn1c(C(=O)N(C2CC2)C2CC2)cc2c3c(ncn3C)c(Nc3cc(C)n(C)n3)nc21
Procedure, shortened: as §1

[10] = compound: CCn1cc(-c2ccnc3[nH]c(-c4cccc(CN(C)C)c4)cc23)c(-c2ccc(NC(=O)N(C)C)cc2)n1
Procedure, shortened: as §1

[11] = compound: CN(C)CC(=O)Nc1ccc2[nH]c(=O)c3ccccc3c2c1
Procedure, shortened: as §1

rosiglitazone = compound: CN(CCOC1=CC=C(C=C1)C[C@H]2C(=O)NC(=O)S2)C3=CC=CC=N3 (racemic) [rosiglitazone]
Procedure, shortened: as §1

[12] = compound: CN1C2=C(C3=C1C(=O)N(N=C3)CC4=CC(=CC=C4)N)SC(=C2)S(=O)C
Procedure, shortened: as §1

[13] = compound: CN1CCC(CNc2ccc3ncc(-c4cccc(OC(F)(F)F)c4)n3n2)CC1
Procedure, shortened: as §1

Chain of UniProt Q04864 (Q04864 whole entry, looked up): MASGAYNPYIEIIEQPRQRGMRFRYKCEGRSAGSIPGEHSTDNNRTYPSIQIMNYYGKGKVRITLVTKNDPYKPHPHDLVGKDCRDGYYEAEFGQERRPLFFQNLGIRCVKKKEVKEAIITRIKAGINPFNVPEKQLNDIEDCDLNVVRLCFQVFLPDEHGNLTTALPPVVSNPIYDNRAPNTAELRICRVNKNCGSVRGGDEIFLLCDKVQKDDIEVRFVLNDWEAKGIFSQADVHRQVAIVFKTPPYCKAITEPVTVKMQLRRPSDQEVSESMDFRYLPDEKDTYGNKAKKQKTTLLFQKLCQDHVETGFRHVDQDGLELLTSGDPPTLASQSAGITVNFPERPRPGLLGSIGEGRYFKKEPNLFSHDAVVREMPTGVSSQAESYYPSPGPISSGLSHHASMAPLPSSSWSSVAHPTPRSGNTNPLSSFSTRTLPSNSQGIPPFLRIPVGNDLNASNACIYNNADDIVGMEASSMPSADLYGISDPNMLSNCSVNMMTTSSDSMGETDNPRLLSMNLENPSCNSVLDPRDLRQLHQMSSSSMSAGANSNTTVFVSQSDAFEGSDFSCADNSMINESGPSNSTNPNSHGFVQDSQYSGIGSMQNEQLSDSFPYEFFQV
Chain of UniProt Q9Y6Y8 (Q9Y6Y8 whole entry, looked up): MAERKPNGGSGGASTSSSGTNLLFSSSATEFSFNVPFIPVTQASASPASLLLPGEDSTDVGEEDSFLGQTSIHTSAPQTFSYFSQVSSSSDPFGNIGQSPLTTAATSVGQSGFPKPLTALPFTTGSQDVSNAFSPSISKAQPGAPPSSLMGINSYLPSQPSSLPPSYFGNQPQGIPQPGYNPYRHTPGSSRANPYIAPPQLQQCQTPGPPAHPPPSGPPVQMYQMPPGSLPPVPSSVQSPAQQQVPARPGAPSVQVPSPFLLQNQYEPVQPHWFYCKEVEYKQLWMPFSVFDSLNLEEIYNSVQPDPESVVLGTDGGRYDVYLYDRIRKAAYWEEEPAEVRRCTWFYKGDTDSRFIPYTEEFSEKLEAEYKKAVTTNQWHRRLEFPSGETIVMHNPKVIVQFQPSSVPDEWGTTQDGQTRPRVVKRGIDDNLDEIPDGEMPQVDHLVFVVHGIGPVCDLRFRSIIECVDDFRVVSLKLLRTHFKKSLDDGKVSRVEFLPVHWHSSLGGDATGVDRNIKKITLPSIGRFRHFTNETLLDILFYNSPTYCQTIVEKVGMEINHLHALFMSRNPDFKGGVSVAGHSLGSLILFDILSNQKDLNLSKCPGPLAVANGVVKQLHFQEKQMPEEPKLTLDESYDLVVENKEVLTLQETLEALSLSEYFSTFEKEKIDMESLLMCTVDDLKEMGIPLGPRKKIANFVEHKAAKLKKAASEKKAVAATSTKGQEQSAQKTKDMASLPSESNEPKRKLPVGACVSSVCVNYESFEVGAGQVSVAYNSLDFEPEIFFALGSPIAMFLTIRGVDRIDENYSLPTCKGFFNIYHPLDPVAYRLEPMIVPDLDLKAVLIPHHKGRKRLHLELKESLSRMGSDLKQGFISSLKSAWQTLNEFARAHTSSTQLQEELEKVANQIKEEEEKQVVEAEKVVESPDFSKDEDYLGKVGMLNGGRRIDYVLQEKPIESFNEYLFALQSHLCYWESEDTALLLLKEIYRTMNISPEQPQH
Chain of UniProt O95470 (O95470 whole entry, looked up): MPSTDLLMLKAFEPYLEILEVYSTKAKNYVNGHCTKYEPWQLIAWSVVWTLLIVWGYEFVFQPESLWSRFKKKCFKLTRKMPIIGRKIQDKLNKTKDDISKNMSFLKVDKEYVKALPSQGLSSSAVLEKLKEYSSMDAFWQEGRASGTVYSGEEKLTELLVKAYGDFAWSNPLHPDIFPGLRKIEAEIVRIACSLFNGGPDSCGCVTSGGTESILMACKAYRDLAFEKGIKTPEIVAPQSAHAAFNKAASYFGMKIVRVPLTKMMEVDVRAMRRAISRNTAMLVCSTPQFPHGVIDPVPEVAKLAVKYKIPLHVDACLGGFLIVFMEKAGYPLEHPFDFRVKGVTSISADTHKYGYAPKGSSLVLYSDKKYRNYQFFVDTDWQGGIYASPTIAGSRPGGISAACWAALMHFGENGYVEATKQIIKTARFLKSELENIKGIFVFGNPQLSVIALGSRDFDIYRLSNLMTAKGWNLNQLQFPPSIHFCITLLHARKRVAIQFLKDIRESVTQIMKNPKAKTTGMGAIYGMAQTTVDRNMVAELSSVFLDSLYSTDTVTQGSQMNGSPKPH
Chain of UniProt P63208 (P63208 whole entry, looked up): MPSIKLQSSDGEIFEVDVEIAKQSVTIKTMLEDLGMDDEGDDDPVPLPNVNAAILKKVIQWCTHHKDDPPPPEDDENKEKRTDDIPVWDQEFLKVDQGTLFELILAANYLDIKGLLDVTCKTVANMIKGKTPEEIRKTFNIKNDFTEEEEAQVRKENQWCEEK
Chain of UniProt P27694 (P27694 whole entry, looked up): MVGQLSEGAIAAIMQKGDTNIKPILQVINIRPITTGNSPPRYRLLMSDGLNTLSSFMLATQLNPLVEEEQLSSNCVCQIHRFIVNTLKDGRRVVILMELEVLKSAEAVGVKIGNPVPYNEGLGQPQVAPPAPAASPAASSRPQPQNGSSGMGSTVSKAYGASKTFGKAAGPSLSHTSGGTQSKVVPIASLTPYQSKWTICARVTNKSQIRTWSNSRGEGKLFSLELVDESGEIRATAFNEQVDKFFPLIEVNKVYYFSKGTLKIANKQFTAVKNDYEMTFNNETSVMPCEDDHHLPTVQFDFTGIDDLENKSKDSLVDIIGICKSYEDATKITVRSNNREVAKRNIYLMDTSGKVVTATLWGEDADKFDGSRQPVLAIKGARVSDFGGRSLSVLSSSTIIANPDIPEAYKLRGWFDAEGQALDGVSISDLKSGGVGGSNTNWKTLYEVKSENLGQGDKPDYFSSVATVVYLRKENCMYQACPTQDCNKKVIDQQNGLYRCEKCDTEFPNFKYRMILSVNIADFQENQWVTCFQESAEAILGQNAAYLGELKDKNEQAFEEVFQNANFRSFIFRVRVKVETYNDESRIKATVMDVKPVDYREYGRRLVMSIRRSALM
Chain of UniProt Q8NBJ9 (Q8NBJ9 whole entry, looked up): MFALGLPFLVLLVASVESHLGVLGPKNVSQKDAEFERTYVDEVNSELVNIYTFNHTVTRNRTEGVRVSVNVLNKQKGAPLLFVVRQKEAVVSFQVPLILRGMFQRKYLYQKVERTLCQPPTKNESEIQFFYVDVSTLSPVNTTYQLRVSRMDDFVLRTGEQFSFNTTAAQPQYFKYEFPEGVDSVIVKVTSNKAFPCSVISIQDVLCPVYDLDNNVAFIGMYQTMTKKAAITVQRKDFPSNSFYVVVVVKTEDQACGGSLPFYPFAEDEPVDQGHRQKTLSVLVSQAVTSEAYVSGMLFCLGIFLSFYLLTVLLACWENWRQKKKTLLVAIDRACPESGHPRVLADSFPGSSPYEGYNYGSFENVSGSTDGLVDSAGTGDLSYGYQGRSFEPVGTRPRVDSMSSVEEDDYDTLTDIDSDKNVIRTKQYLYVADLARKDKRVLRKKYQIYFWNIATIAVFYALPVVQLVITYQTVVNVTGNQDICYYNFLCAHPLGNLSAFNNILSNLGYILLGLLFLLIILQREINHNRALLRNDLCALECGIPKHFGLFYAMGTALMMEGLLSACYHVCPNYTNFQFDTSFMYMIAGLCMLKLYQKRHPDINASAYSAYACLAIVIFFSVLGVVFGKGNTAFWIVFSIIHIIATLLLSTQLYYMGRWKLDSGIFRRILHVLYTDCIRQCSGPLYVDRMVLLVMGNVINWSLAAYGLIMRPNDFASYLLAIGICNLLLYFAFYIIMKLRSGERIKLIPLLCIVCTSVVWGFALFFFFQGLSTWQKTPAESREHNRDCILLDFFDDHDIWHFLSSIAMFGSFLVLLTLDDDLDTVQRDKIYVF
Chain of UniProt Q8N0T1 (Q8N0T1 whole entry, looked up): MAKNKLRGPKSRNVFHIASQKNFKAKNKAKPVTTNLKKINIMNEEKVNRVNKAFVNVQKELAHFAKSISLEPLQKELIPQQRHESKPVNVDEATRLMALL
Chain of UniProt O00560 (O00560 whole entry, looked up): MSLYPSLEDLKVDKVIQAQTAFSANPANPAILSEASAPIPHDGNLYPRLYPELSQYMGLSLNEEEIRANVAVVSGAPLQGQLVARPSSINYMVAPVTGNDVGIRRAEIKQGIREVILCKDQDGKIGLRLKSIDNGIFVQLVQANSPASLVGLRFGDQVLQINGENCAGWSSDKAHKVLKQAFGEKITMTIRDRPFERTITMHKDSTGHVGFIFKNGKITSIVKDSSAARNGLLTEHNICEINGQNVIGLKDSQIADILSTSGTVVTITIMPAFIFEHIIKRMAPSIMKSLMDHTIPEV
Chain of UniProt Q96IZ7 (Q96IZ7 whole entry, looked up): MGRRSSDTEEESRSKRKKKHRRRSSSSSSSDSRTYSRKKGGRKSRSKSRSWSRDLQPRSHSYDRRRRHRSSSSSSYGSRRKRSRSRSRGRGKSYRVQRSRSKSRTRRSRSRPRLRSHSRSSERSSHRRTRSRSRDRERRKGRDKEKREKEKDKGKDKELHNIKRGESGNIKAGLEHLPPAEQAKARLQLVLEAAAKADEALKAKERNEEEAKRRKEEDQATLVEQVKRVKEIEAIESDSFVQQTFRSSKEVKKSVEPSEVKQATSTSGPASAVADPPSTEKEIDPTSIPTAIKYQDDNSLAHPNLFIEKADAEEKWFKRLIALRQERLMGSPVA
Chain of UniProt Q9NW64 (Q9NW64 whole entry, looked up): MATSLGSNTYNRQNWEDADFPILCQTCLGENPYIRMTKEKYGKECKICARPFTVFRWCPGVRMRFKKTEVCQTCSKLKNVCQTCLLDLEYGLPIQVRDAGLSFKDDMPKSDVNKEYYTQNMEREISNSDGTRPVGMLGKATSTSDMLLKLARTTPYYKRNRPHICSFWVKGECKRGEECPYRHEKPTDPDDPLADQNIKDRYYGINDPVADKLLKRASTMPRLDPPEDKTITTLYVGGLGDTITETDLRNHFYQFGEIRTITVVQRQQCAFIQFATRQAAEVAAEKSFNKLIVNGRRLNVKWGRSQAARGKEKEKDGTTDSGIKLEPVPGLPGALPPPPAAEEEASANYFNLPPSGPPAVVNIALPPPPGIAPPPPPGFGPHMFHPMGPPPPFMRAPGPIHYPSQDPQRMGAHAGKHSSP

Target	log2 fold change [1]	log2 fold change [2]	log2 fold change [3]	log2 fold change [4]	log2 fold change (Nexturastat A)	log2 fold change (vemurafenib)	log2 fold change [5]	log2 fold change [6]	log2 fold change (givinostat)	log2 fold change (barasertib)	log2 fold change [7]	log2 fold change (volasertib)	log2 fold change [8]	log2 fold change (epoxomicin)	log2 fold change [9]	log2 fold change [10]	log2 fold change [11]	log2 fold change (rosiglitazone)	log2 fold change [12]	log2 fold change [13]
SKP1 (UniProt P63208)	0.095	0.048	0.094	0.017	-0.052	-0.036	0.008	-0.032	-0.05	-0.021	-0.012	-0.02	-0.027	0.034	0.035	-0.035	-0.019	-0.02	-0.126	0.244
RRAS2 isoform 4 (UniProt P62070)	-0.016	-0.02	-0.009	-0.021	-0.015	0.011	-0.037	-0.034	-0.017	-0.049	0.061	0.124	-0.048	0.063	0.004	0.014	-0.013	0.019	-0.064	0.207 (active)
RPS9 (UniProt P46781)	0.039	0	-0.073	-0.016	0.104	-0.107	-0.066	0.087	0.038	-0.114	0.203	0.339	0.02	-0.24	0.025	0.088	-0.095	-0.078	0.174	0.146
SIDT2 isoform 2 (UniProt Q8NBJ9)	-0.021	0.019	-0.025	-0.367 (active)	0.042	0.019	-0.033	0.017	0.038	-0.148	-0.035	0.055	-0.026	0.002	-0.014	0.069	-0.041	0.019	0.024	-0.02
RPS19 (UniProt P39019)	0.008	0.007	-0.054	-0.009	0.121	-0.07	-0.066	-0.039	0.013	-0.083	0.147	0.319	0.008	-0.115	0.041	0.091	-0.073	-0.063	0.147	0.121
SGPL1 (UniProt O95470)	-0.036	-0.056	0.014	-0.054	0.031	0.033	-0.036	0.074	-0.035	0.051	0	-0.04	-0.002	-0.066	0.01	0.009	-0.023	-0.061	0.047	0.189
SEC23IP (UniProt Q9Y6Y8)	0.016	0.041	0.041	0.012	0.022	0.051	0.056	0.024	0.047	0.016	-0.069	-0.005	0.032	-0.009	-0.101	-0.057	0.012	0.289	-0.008	-0.133
REL (UniProt Q04864)	0.001	-0.044	0.033	-0.004	-0.053	0.044	0.077	-0.022	0.101	0.079	0.045	-0.176	-0.022	0.043	-0.062	0.159	0.003	0.063	0.011	0.141
RBIS (UniProt Q8N0T1)	-0.099	-0.011	-0.055	0.023	-0.012	-0.002	-0.063	-0.074	-0.02	-0.009	0.105	0.06	-0.012	0.204	0.034	0.075	-0.108	-0.008	0.026	-0.034
SDCBP (UniProt O00560)	0.007	0.021	0.009	0.025	0.001	0.051	0.041	-0.176	-0.027	-0.039	-0.223	-0.249	0.01	-0.043	0.059	-0.01	-0.061	-0.008	0.045	-0.229
RSF1 (UniProt Q96T23)	0.111	-0.112	-0.015	0.217	-0.091	0.119	0.052	0.029	0.084	0.095	-0.138	-0.358	0.012	0.165	-0.097	-0.098	0.141	0.006	-0.008	-0.109
SLC12A9 (UniProt Q9BXP2)	-0.007	0.056	-0.04	0.005	-0.008	0.017	-0.012	-0.059	-0.014	0.083	0.014	-0.034	-0.016	0.059	0.037	-0.016	-0.02	0.034	-0.075	-0.136
RBM22 (UniProt Q9NW64)	-0.049	0.031	-0.056	-0.014	0.052	0.003	-0.004	-0.038	0.018	-0.006	-0.027	-0.3 (active)	0.002	-0.009	-0.018	0.061	-0.058	0.005	0.011	-0.003
RPA1 (UniProt P27694)	0.028	-0.047	-0.002	0.05	0.044	0.039	0.125	0.104	0.069	0.068	-0.108	-0.326 (active)	0.083	0.09	-0.028	-0.02	0.044	0.063	-0.048	-0.079
SCAF8 isoform 2 (UniProt Q9UPN6)	0.048	0.002	-0.03	0.076	0	-0.001	0.004	-0.013	0.038	0.067	-0.065	-0.27	0.037	0.101	-0.003	0.071	0.1	0.091	-0.045	0.015
RSRC1 (UniProt Q96IZ7)	0.041	0.013	0.006	0.056	0.02	-0.046	0.004	-0.026	0.019	-0.031	0.01	0.056	-0.041	0.083	0.022	-0.021	-0.005	0.002	-0.01	-0.062
